Hits are enriched below; roughly 19% of the tested compounds scored in any of these assays.
HT1080 IDH1KD tx: kills HT-1080 cells with IDH1 knockdown; HT-1080 IDH1 knockdown viability, ATP luminescence, 48 h; Potency, µM (top dose mostly 46.1 µM), usual class: cytotoxic; 360,000 tested, 2% active; AID 686971
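Using the IDH1-knockdown HT-1080 line run in the same batch and compound series as the NT line, viability after 48 h at 37 °C was determined by CellTiter-Glo luminescence and expressed as % activity.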
HT1080NT lethal: kills 2HG-producing HT-1080-NT fibrosarcoma cells | AID 686970 | Potency, µM (highest dose often 46.1 µM), most hits filed as cytotoxic | HT-1080-NT fibrosarcoma viability, CellTiter-Glo ATP luminescence, 48 h | 360,000 tested, 1.6% active;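 also: NT is the 2HG producing partner of a matched IDH1 knockdown line; nearly all actives have a fitted effect of over 55% in size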
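Fibrosarcoma NT cells, 750 per well in 5% FBS RPMI, were exposed to compound for 48 hours. Viability: CellTiter-Glo luminescence.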
IL1B secr inh: inhibitors of inflammasome signaling (IL-1 beta secretion). THP-1 LPS/ATP IL-1B secretion, AlphaLISA, 16 h; stronger effect = lower value. activity change, % at 57.5 µM. 360,000 tested, 4.7% active. AID 743279; in the data active = activity change below about -50%; inconclusive = mostly about -30% to -49%
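THP-1 cells pretreated 1 hr with compounds (up to 57.5 uM final), then stimulated with LPS (250 ng/mL final) plus ATP (1.25 mM final); secreted IL-1B measured by AlphaLISA after 16 hr, decreased signal indicating inhibition.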
DT40 TDP1 no CPT: qHTS for Inhibitors of human tyrosyl-DNA phosphodiesterase 1 (TDP1): qHTS in cells in absence of CPT; DT40 Tdp1-/- hTDP1 cells, no CPT, ATP luminescence, 48 h; Potency, µM (doses to about 46.2 µM), hits mostly inhibitors; 420,000 tested, 15% active; AID 686978, 2013; also: nearly all actives have a fitted effect of over 55% in size
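DT40 Tdp1-/-;hTDP1 cells, no CPT (DMSO vehicle only), 400 cells/well; compounds pin-transferred; ≥48 hr, 37 °C; CellTiter-Glo 30 min RT dark, luminescence read.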
DT40 TDP1 CPT: DT40-hTDP1 cell growth loss with CPT; 420,000 tested, 12% active; Potency, µM (highest dose often 46.2 µM), hits mostly inhibitors; AID 686979; chicken DT40 Tdp1-/-;hTDP1 cells + 20 nM CPT, ATP luminescence, 48 h; also: nearly all actives have a fitted effect of over 55% in size
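Chicken DT40 Tdp1-/- cells complemented with human TDP1, 400 cells/well, exposed to compounds plus 20 nM camptothecin for at least 48 h at 37 C; viability read as ATP content by CellTiter-Glo luminescence.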
uPA surface inh: blocks generation of uPA at the cell surface; cell surface uPA generation assay, qHTS; Potency, µM (doses to about 38.3 µM), usual class: inhibitors; 330,000 tested, 0.31% active; AID 540303; active = well fitted inhibition curve with a large enough effect; inconclusive = small, poorly fitted or top-dose-only effect; inactive = no such curve, though single readings can be large or run the other way; tested in mouse RAW 264.7 cells; also: nearly all actives have a fitted effect of over 55% in size
A number is an active result; – = inactive; ? = inconclusive; · = no result given; ! = not confirmed by another sample; [ ] = dose if it differs, or a comment. Unless noted, calls follow the shape of the dose curve; as a rule, active = well fitted curve in the direction sought with a large enough effect; inconclusive = small, poorly fitted or top-dose-only effect, or another doubt; inactive = no such curve, though single readings can be large; an effect the other way counts as inactive or inconclusive.

SMILES	HT1080 IDH1KD tx	HT1080NT lethal	IL1B secr inh	DT40 TDP1 no CPT	DT40 TDP1 CPT	uPA surface inh
CC(C)[C@@H]1CC[C@@H](C)C[C@H]1O	·	·	·	–	–	·
CCNC(=O)c1sc2ncnc(NCCCN3CCOCC3)c2c1C	·	·	·	–	–[9.04 µM]	·
CCOC(=O)c1[nH]c(C)c(C(=O)N(C)C)c1C	–	–	–	–	–	·
CCOc1ccc(S(=O)(=O)N2CCC(C(=O)Nc3ccc(C)c(S(=O)(=O)N4CCOCC4)c3)CC2)cc1	–	–	–	?	?	?
Cc1cccc(OCCSc2nnc(-c3ccoc3C)n2C)c1	–	–	–	21µM	23µM	–
O=C(Nc1ccccc1N1CCOCC1)c1ccc(Br)o1	–	–	–	23µM	21µM	·
CCC(Cc1ccccc1)NC(=O)c1cccc(Nc2nc3ccccc3nc2-n2nc(C)cc2C)c1 (stereo not given)	·	·	·	–	–	·
CC(=C/c1ccccc1)/C=N/Nc1nc(N2CCCCC2)nc(N2CCCCC2)n1	–	–	–	?	–	–
COc1ccc(CC(=O)Nc2ccccc2C(F)(F)F)cc1S(=O)(=O)N1CCOCC1	–	–	–	–	–	·
CN1C(C(=O)Nc2ccc(F)cc2F)=CC(c2ccco2)=NS1(=O)=O	–	–	–	–	?	–
CC(=O)Oc1ccc(C(=O)Nc2cccc(C(=O)c3ccc(C)c(C)c3)c2)cc1	?	–	–	?	?	?
CC(C)=C1SC(N2CCN(c3ccc(Cl)cc3)CC2)=NC1=O	–	–	-60.4	?	?	–
CCNCC(=O)N1c2ccccc2CCc2ccc(NC(=O)OCC)cc21	–	–	-69	?	?	–
COc1ccc(NC(=O)COc2ccc(-n3cnnn3)cc2)cc1OC	–	–	–	23µM	?	–
O=C(/C=C/c1cn(CC(O)CN2CCCCCC2)c2ccccc12)c1ccccc1 (stereo not given)	·	·	·	23µM	?	·
CCCCCCSc1ccc([C@H]2N[C@@](CC(C)C)(C(=O)OC)[C@H]3C(=O)N(CC)C(=O)[C@@H]23)cc1	–	–	–	21µM	21µM	–
O=C(Cn1nnc(-c2ccccc2)n1)Nc1cccc(S(=O)(=O)N2CCCC2)c1	–	–	–	21µM	18µM	–
Cc1cc(C)c2c(CC(=O)Nc3cc(C(F)(F)F)ccc3Cl)coc2c1	·	·	·	?	–	·
COC(=O)c1ccc(CSc2ccc3nnc(-c4cccc(F)c4)n3n2)o1	?	–	–	7.3µM	–	–
Cc1cc(C(=O)N/N=C/c2ccc([N+](=O)[O-])s2)c2ccccc2n1	?	?	-78.7	14.6µM	25.9µM	–
CCN(CC(=O)Nc1cccc(OC)c1)c1ncnc2sc(C)c(C)c12	–	–	–	21µM	21µM	–
O=C(O)c1nn(CCOc2cccc(Br)c2)c(=O)c2ccccc12	–	–	–	–	–	–
CC1=C(C(=O)Nc2ccccc2)C(c2ccncc2)n2nc(SCc3ccccc3)nc2N1 (stereo not given)	·	·	·	–	–	·
CCOC(=O)c1c(NC(=O)c2cc3nc(-c4ccc(Br)cc4)cc(C(F)(F)F)n3n2)sc(C(C)=O)c1C	·	·	·	–	–	·
O=C(c1nnsc1S(=O)(=O)c1ccc(Cl)cc1)N1CCOCC1	?	15µM	-106	2.9µM	2.3µM	–
SMILES	HT1080 IDH1KD tx	HT1080NT lethal	IL1B secr inh	DT40 TDP1 no CPT	DT40 TDP1 CPT	uPA surface inh
CN(C)c1ccc(CNC(=O)c2ccc(Cn3c(=O)c4cccn4c4cccnc43)cc2)cc1	·	·	·	0.206µM	?	·
O=C(CCCn1c(=O)c2ccccc2n(Cc2ccc(F)cc2Cl)c1=O)NCCc1ccc(Cl)cc1	·	·	·	18.4µM	?	·
O=C(Nc1ncccn1)c1ccc(Cl)c([N+](=O)[O-])c1	–	–	–	–	–	–
CCOc1ccc2nc(Cl)c(/C=C/C(=O)c3ccco3)cc2c1	–	?	?	15µM	10µM	–
Cc1ccccc1NS(=O)(=O)c1cccc(-c2nnc(-c3ccccc3)o2)c1	–	–	–	–	–	–
Cc1ccc(NC(=O)c2cc3c([nH]c2=O)CC(C)(C)CC3=O)cc1	·	·	·	–	?	·
Cc1ccc(CNC(=O)C2CN(S(C)(=O)=O)c3cc(Cl)ccc3O2)cc1 (stereo not given)	–	–	–	?	–	–
COc1ccc(NS(=O)(=O)c2cc(Br)cc3c2N(C(=O)C2CC2)CC3)cc1OC	·	·	·	2.1µM	2.3µM	·
COc1ccc(CNC(=O)c2cc(S(=O)(=O)N3CCCCC3)ccc2N2CCOCC2)cc1OC	–	–	–	9.2µM	?	–
Cc1nc2c(sc(=S)n2Cc2ccco2)c(=O)n1CC(=O)Nc1ccc(F)cc1	–	–	–	?	?	–
Cc1ccc(-c2nc3ccccc3s2)cc1NC(=S)NC(=O)/C=C/c1ccco1	?	?	–	13µM	?	–
CCC(C(=O)NCCc1ccc(SC)cc1)n1nc(C)c2c(C)n(-c3ccc(C)cc3)nc2c1=O (stereo not given)	·	·	·	16µM	13µM	·
Cc1ccc(C)c(N2CCN(C(=O)c3cc(S(=O)(=O)N4CCOCC4)ccc3F)CC2)c1	–	–	–	13µM	15µM	–
Cc1ccsc1/C=C/c1ccc2cccc(O)c2n1	11.2µM	12.6µM	–	23.1µM	?	·
COc1ccc(/C=N/NC(N)=S)cc1OC(=O)c1cccc2ccccc12	?	–	–	18µM	15µM	–
CC(C)(C)NC(=O)Nc1nnc(SCC(=O)NC2CCCCC2)s1	–	–	–	?	?	–
COc1ccc(CCNC(=O)c2ccc3c(c2)N(Cc2ccccc2C)C(=O)c2ccccc2S3)cc1OC	·	·	·	3.7µM	3.3µM	·
COc1ccc(CN2C(=O)c3ccccc3C2c2nnnn2C(C)C)cc1OC (stereo not given)	–	–	–	–	–	·
COCC(=O)N(C)C[C@H]1N[C@@](C)(C(=O)OC)[C@H]2C(=O)N(C)C(=O)[C@@H]12	–	–	–	–	–	–
COc1cc2c3nnc(-c4ccc(F)cc4)c-3cn(Cc3ccc(F)cc3)c2cc1OC	?	–	–	2.59µM	2.31µM	–
CCOc1ccc(NC(=O)C2CCCN(S(=O)(=O)c3cccc4nonc34)C2)cc1 (stereo not given)	·	·	·	–	–	·
CC(=O)Nc1ccc(Nc2nc(-c3sc(NC(C)=O)nc3C)cs2)cc1	–	–	-95	13µM	16µM	–
CC(C(=O)NC1(C#N)CCCCC1)N(C)CC(=O)Nc1ccc(Cl)c(Cl)c1 (stereo not given)	–	–	–	18µM	?	–

High-throughput results as filed in PubChem.
